Bioassay records: PubChem BioAssay, The Scripps Research Institute Molecular Screening Center
hcDAF12 agonist – H. contortus DAF-12 activation, primary screen. HEK293 hcDAF-12 lit1-tk-luc reporter, luminescence; 0% DMSO, 100% Δ7-dafachronic acid. activation, % at 6.8 µM. hit rate 1.4% among 370,000. AID 652067;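 active = activation above the mean of all tested compounds plus 3 SD, cut at about 5.5% in these data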
SMARCA2 act – activators of SMARCA2 function; MG213 cells, MMTV-luciferase reporter, dexamethasone, overnight; activation, % at 9.1 µM; hit rate 1% among 370,000; in the data active = activation above about 7.8%
ssDAF-12 act – activates DAF-12 receptor from parasite S. stercoralis. HEK293 ssDAF-12/GRIP1 lit1-tk-luc reporter, luminescence; % of 3 µM dafachronic acid response. activation, % at 6.8 µM. hit rate 1% among 370,000. AID 652126;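 active = activation above the mean over all tested compounds plus 3 SD, cut at about 0.9% in these data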
DAX1 inh-1 – DAX1 (NR0B1) inhibition, primary screen. HEK293T StAR-luciferase reporter, SF-1/DAX-1 repression relief. inhibition, % at 6.8 µM. hit rate 1.1% among 370,000. AID 652010;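 active = inhibition above the mean over all tested compounds plus 3 SD, cut at about 3.6% in these data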;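 note: higher inhibition means more luminescence from relief of DAX-1 repression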
hgDAF12 agonist – activates the H. glycines DAF-12 receptor ligand-binding domain. HEK293 GAL4-hgDAF12 UAS-luciferase reporter, agonist luminescence; normalized to butyrate control. activation, % at 6.8 µM. hit rate 1.8% among 370,000. AID 687014;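 active = activation above a cutoff set at the mean of all screened compounds plus 3 SD, cut at about 10% in these data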
DAX1 inh-2 – inhibits human nuclear receptor DAX1. P51843. HEK293 Gal4-DAX1 luciferase reporter, luminescence. inhibition, % at 6.75 µM. hit rate 0.99% among 340,000. AID 504766;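 active = inhibition above the mean over all tested compounds plus 3 SD, cut at about 4.2% in these data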;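 note: inhibition shows as a rise in luminescence from relieved DAX1 repression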
DAX1 inh confirm – confirmation of human DAX1 (NR0B1) inhibitors. hit rate 87% among 2,400. shares compounds with DAX1 inh-1. inhibition, % at 6.8 µM. HEK293T StAR-promoter luciferase reporter, SF-1/DAX-1 repression;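 active = inhibition above the average of every tested compound plus 3 SD, cut at about 3.8% in these data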;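 note: active compounds raise luminescence by relieving repression of the StAR reporter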
SF1 mutant ctr – nonselective inhibitor or artifact in SF-1 mutant DAX1 counter-screen. shares compounds with DAX1 inh-1. HEK293 StAR-luciferase, SF-1 AF2 mutant, luminescence. inhibition, % at 6.8 µM. hit rate 78% among 2,400;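 active = inhibition above the mean of all tested compounds plus 3 SD, cut at about 3% in these data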
LXR ag – LXR-beta agonism as hcDAF-12 counter-screen | 3,400 tested, under 10 active | activation, % at 6.8 µM | shares compounds with hcDAF12 agonist | HEK293 Gal4-LXR tk-luc reporter, luminescence, 24 h; normalized: DMSO 0%, positive control 100%;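 active = mean percent activation of the reporter above a cutoff set as the average over tested compounds plus their standard deviation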
Target sequence (P55055 whole entry, looked up, the tested form may be a part): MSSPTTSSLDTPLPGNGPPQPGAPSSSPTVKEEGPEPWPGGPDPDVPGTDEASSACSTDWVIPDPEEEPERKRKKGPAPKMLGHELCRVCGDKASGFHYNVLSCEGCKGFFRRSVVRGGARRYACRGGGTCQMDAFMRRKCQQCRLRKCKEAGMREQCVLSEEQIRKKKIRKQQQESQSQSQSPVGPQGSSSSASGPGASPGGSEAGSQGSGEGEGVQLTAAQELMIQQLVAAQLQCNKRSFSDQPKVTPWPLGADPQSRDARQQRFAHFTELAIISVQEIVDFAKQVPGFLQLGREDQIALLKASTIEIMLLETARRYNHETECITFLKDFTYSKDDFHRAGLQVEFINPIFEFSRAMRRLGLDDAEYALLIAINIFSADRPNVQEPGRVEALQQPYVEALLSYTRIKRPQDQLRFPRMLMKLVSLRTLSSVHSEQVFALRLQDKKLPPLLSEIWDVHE
hcDAF12 conf – confirmation of H. contortus DAF-12 agonists. shares compounds with hcDAF12 agonist. HEK293 hcDAF-12 lit1-tk-luc reporter, luminescence; % of Δ7-dafachronic acid response. activation, % at 6.8 µM. hit rate 61% among 3,400. AID 743032;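 active = mean activation across triplicate tests above the threshold derived from the earlier primary screen, cut at about 5.5% in these data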
Numbers stand for hits; i = inactive; nt = no result shown. In the library only some 4.8% were active in any assay of this set; here they are far more common.

SMILES | hcDAF12 agonist | SMARCA2 act | ssDAF-12 act | DAX1 inh-1 | hgDAF12 agonist | DAX1 inh-2 | DAX1 inh confirm | SF1 mutant ctr | LXR ag | hcDAF12 conf
CCOC(=O)c1ccc(-n2c(=O)[nH]c3ccccc3c2=O)cc1 | i | i | i | i | i | i | nt | nt | nt | nt
CCOn1c(=O)c[n+]([O-])c2ccccc21 | i | i | i | i | i | i | nt | nt | nt | nt
Cc1ccnc(NC(=O)/C=C/c2ccccc2Cl)c1 | 8.9 | i | 1.4 | 5.3 | 13.2 | i | 8.6 | 4.7 | i | 9.3
Cn1c(=O)oc2cc(S(=O)(=O)CCC(=O)N3CCN(c4ccccc4F)CC3)ccc21 | i | i | i | i | i | i | nt | nt | nt | nt
CC1(C)Cc2c(C#N)c(N)sc(=S)c2CO1 | i | i | i | i | i | i | nt | nt | nt | nt
COc1cc(/C=C/C(=O)C2C(=O)C=C(C)OC2=O)cc(OC)c1O (stereo unspecified) | i | i | i | i | i | i | nt | nt | nt | nt
N#C/C(=C\c1ccccc1OCc1ccc(C(=O)O)cc1)c1ccccc1 | i | i | i | i | i | i | nt | nt | nt | nt
N/C(=N\C(=S)Nc1ccc2c(c1)OCO2)c1ccccc1 | 6.8 | i | 1.7 | 21 | 21 | nt | 14 | 8.8 | i | 10
COc1cccc(CC(NC(C)=O)C(=O)NC2CCN(C(=O)c3ccc(Cl)cc3)CC2)c1 (stereo unspecified) | i | i | i | i | i | i | nt | nt | nt | nt
N/C(=N\OC(=O)c1ccc(Br)o1)c1ccccn1 | 8.3 | i | i | 9.4 | i | i | 14.6 | 6.2 | i | i
Cc1ccccc1NC(=O)NCCc1c[nH]c2ccccc12 | i | i | i | i | i | i | nt | nt | nt | nt
Cc1ccccc1-c1cc(-c2ccccc2O)on1 | 21.6 | i | 3.4 | 4.8 | 22.1 | i | 14.6 | 11.6 | i | 19.7
O=C(COc1cccc2cccnc12)N/N=C1\SCC(=O)N1Cc1ccco1 | i | i | i | i | i | i | nt | nt | nt | nt
O=c1cc(-c2ccccc2)nc2nc(COc3ccccc3)[nH]n12 | i | i | i | i | i | i | nt | nt | nt | nt
CCN(Cc1cn(Cc2ccccc2)nn1)S(=O)(=O)c1ccc(F)cc1Br | i | i | i | i | i | nt | nt | nt | nt | nt
CCc1ccc(NC(=O)c2cnn3ccccc23)cc1 | 11.6 | i | i | 5.5 | i | i | 6.1 | i | i | 19.2
Cc1cccc(CCNC(=O)c2cccc(N3CCCC3=O)c2)c1 | 7.4 | i | i | 7.3 | 11 | i | 9.5 | 4.0 | i | 7.2
COCC(=O)Nc1nnc(-c2ccc(C(C)(C)C)cc2)s1 | 10.3 | i | i | 4.8 | 19.1 | i | 14.2 | 7.4 | i | 6.2
CN(C)/C=C1/N=C(c2ccccc2)OC1=O | i | i | i | i | i | i | nt | nt | nt | nt
Cc1ccc2c(c1)Cc1nc3ccccc3nc1-2 | 17 | i | 2.8 | 7.4 | 20 | i | 14 | 8.5 | i | 15
CCOc1ccc(NC(=S)NC(=O)c2c(Cl)c(C)nn2C)c([N+](=O)[O-])c1 | i | i | i | i | i | i | nt | nt | nt | nt
COCC1CCN(C(=O)c2cc(COc3ccc(OC)c4ccccc34)on2)C1 (stereo unspecified) | 8.1 | i | i | 5.6 | 11 | i | 5.4 | 5.1 | i | 7.7
Cn1ncc(Cl)c1C(=O)Nc1ccc2c(c1)CCC2 | 6.8 | i | 1.3 | 5.8 | i | i | 5.3 | i | i | 5.7
Cc1ccc(NS(=O)(=O)c2ccc(C(=O)N3CC(C)OC(C)C3)cc2)cc1 (stereo unspecified) | i | i | i | i | i | i | nt | nt | nt | nt
Cc1ccc(-c2nnc(Nc3ccccc3)o2)cc1 | 8.0 | i | i | 5.5 | i | i | 19 | 8.6 | i | 6.5
Cc1ccc(C(=O)N=c2sccn2C)cc1C | 14 | i | 1.6 | 10 | 12 | i | 11 | 7.2 | i | 11
CCCCCCCCN1C(=O)[C@@H](CC(=O)NCc2cccc3ccccc23)C[C@@]2(C(=O)OC)C1=C[C@H](COCc1ccccc1)O[C@@H]2C | i | i | i | i | i | nt | nt | nt | nt | nt
CCOC(=O)c1c(C)oc2cc(Br)c(O)c(Br)c12 | i | i | i | i | i | i | nt | nt | nt | nt
